# Experimental data published in PubChem BioAssay (NCI).
# About 83,000 compounds went through this panel and 20% of them were active in at least one assay; those are over-represented in the sample as a whole.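 Negative percent growth values reflect cell death: -40 means 40% of the cells present at the start died, and -100 means all died.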 Unmarked numbers belong to inactive results. Active and inactive are the calls of the source. Rule for the calls: active = growth percent below 10; inactive = the rest.
# How the values were obtained:
# Assay in all cases: NCI-60 one-dose screen, 48 h (100 = growth as untreated, 0 = no growth, -100 = all killed)
# [1] = test system: HT29 colon; details: 10 µM unless noted
# [2] = test system: SNB-75 CNS; details: 10 µM unless noted
# [3] = test system: SNB-19 CNS; details: 10 µM unless noted
# [4] = test system: U251 CNS; details: 10 µM unless noted
# [5] = test system: SK-MEL-5 melanoma; details: 10 µM unless noted
# [6] = test system: UACC-62 melanoma; details: 10 µM unless noted
# [7] = test system: LOX IMVI melanoma; details: 10 µM unless noted
# [8] = test system: SK-MEL-28 melanoma; details: 10 µM
# [9] = test system: SK-MEL-2 melanoma; details: 10 µM unless noted
# [10] = test system: EKVX NSCLC; details: 10 µM unless noted
# [11] = test system: SN12C renal; details: 10 µM unless noted
# [12] = test system: UO-31 renal; details: 10 µM unless noted
# [13] = test system: TK-10 renal; details: 10 µM unless noted
# [14] = test system: ACHN renal; details: 10 µM unless noted
# [15] = test system: CAKI-1 renal; details: 10 µM unless noted
# [16] = test system: A498 renal; details: 10 µM unless noted
# [17] = test system: CCRF-CEM leukemia; details: 10 µM unless noted
# [18] = test system: MOLT-4 leukemia; details: 10 µM unless noted
# [19] = test system: SR leukemia; details: 10 µM unless noted
# [20] = test system: PC-3 prostate; details: 10 µM unless noted
SMILES,growth [1],growth [2] [%],growth [3] [%],growth [4],growth [5],growth [6] [%],growth [7],growth [8],growth [9],growth [10] [%],growth [11] [%],growth [12],growth [13] [%],growth [14] [%],growth [15] [%],growth [16],growth [17],growth [18],growth [19],growth [20]
CCn1c(Cc2ccccc2Nc2c(Cl)cccc2Cl)nnc1SCC(=O)NN1C(=O)/C(=C/c2cccc(OC)c2OC)SC1=S,113%,87.3,91.2,90.1%,97.1%,96.6,92%,104%,96.7%,93.2,95,77.3%,108,96.9,94.1,103%,96.6%,95.8%,102%,–
COc1ccc(CCN2C(=O)CCSC2=S)cc1OC,107%,84.7,103,97.2%,94.6%,94.6,91.1%,98.2%,102%,97.4,92.3,79.2%,61.4,102,95.2,99.3%,73.6%,100%,33.2%,–
COc1ccc(Br)c(/C=C2\SC(=Nc3ccc(O)cc3)NC2=O)c1,113%,72.2,85.5,86.6%,90.3%,89.5,91.2%,–,96.2%,88.7,89.7,49.8%,96.4,89.7,75.8,97.6%,75%,85.2%,110%,–
COC(=O)[C@@H]1CCCN1C(=O)[C@H]1CCCN1C(=O)[C@@H](Cc1c[nH]c2ccccc12)NC(=S)Nc1cc(C(F)(F)F)cc(C(F)(F)F)c1,33%,46.6,37.6,–,–,48.5,38.8%,55.7%,55.3%,–,44.4,28.3%,78.7,37.2,22,57.7%,36.3%,16.3%,5.25% (active),32.4%
CCOC(=O)c1cnc2c(C)cccc2c1Nc1ccc(C(C)=O)cc1,-67.4% (active),32.4,–,-81.3% (active),-91.8% (active),12.3,-88.5% (active),-93% (active),-76.2% (active),–,29.9,13.3%,10.7,17.7,12,46.5%,1.73% (active),-4.17% (active),-28.5% (active),12.4%
O=C(NC1CCN(Cc2ccccc2)CC1)c1cc(C(=O)NC2CCN(Cc3ccccc3)CC2)cc(C(=O)NC2CCN(Cc3ccccc3)CC2)c1,75%,68,–,72.4%,85.2%,84.9,-69.6% (active),95.6%,73.6%,–,69.2,-29.8% (active),80.8,94.5,12.2,96.1%,2.34% (active),45.8%,20.1%,74.4%
COc1ccc(N)c(-c2cc3c(c4c2[nH]c2ccc(OC)cc24)CCCC3)c1,76.1%,70.9,–,74.3%,94.7%,69.5,83.1%,97.7%,–,72.5,87.8,57.6%,114,89.4,67.1,88.8%,55.4%,68.8%,79.1%,52.9%
O=C1/C(=C/c2cccc(O)c2)COc2ccc(O)cc21,72.7%,96.4,–,29.6%,86.9%,82.4,-57.1% (active),–,108%,93.9,73.8,79.6%,130,67.3,95.3,117%,8.33% (active),33.3%,10.5%,72.7%
CN=c1ccc2nc3ccc(N)cc3sc-2c1,84.6%,33.6,30.9,–,–,15.8,2.59% (active),51.7%,-0.853% (active),–,17,60.7%,49.4,42.2,28.2,79.9%,21.5%,1.3% (active),38%,5.54% (active)
CC(=O)c1ccc(Cc2ccc(C(C)=O)s2)s1,103%,96.9,–,98%,100%,96.4,93.7%,112%,–,–,98,88.2%,94.9,100,96.4,-68.7% (active),95.5%,83.2%,89.4%,93.8%
O=C1c2cc(Br)ccc2Oc2cc([N+](=O)[O-])ccc2N1c1ccc(I)cc1F,99.6%,89.5,–,94.4%,99.2%,87.2,93.5%,113%,101%,91.9,94.2,73%,112,99.7,84.9,98.9%,96.8%,85%,–,103%
O=C1c2ccc3c4c(ccc(c24)C(=O)N1CCCCO)C(=O)N(CCCCO)C3=O,10.9%,54.2,–,72.3%,78.4%,79.6,59.9%,15.6%,–,–,72,24.4%,22.5,43.9,35.4,56.2%,6.38% (active),22.5%,5.37% (active),63%
O=C1/C(=C\c2ccc[nH]2)c2ccccc2N1c1ccccc1,105%,84.7,–,99.3%,90.5%,77,96.4%,96.7%,–,47.7,89.1,93.2%,102,92.2,92,101%,99.2%,102%,139%,90.9%
Clc1ccc(-c2nnc(COc3ccc(C4=NNC(c5ccco5)C4)cc3)o2)cc1 (centres undefined),101%,84.9,92.5,–,–,76.3,84.8%,101%,106%,–,86.5,67.3%,83.4,94.9,86.4,83.8%,84.7%,85.5%,80.7%,80.8%
Cc1nc2ccccc2c(/C=C/c2ccc(F)cc2)c1C(N)=O,115%,85.4,–,98.1%,95.9%,96.1,96.4%,117%,–,94.8,102,80.9%,134,100,87.2,89.2%,93.6%,111%,–,89.1%
CC(=O)Nc1nc2c(s1)CCc1c-2cn(S(=O)(=O)c2ccccc2)c1-c1ccccc1,78.1%,82.8,–,62.4%,43.9%,58,47.1%,95.1%,94.5%,–,76.8,41.2%,85.9,69.1,56.9,88.1%,43.1%,48.2%,28.1%,40.9%
